Inconclusive results are not listed. A structure can be active in one record and inactive in another. The source made the active and inactive calls. Calls follow the shape of the dose curve; as a rule, active = well fitted curve in the direction sought with a large enough effect in the repeat runs; inconclusive = weak or mixed curves; inactive = no such curve, though single readings can be large; an effect the other way counts as inactive or inconclusive.

This note sets out measurements from PubChem BioAssay (Tox21).

Assay [1] in a line: A CellTox Green Cytotoxicity Assay to monitor cytotoxicity in HEK293 cells - 40 hour (AID 1224871). Also: nearly all actives have a fitted effect of over 45% in size. Also: potency is read from the fitted curve at half-maximal effect. Summed up: (§1)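 Fluorescence intensity, read at 0, 8, 16, 24, 32 and 40 h of compound treatment, reflected dye binding to DNA of dead HEK293 cells; compounds (23 nL, DMSO) were added 5 h after plating cells with reagent.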
Assay [2] can be described thus: qHTS RealTime-Glo MT Cell Viability Assay in HEK293 cells - 16 hour (AID 1224872). Also: nearly all actives have a fitted effect of over 50% in size. Also: potency is read from the fitted curve at half-maximal effect. The procedure, abridged:
(§2)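 HEK293 cells seeded with NanoLuc/prosubstrate reagent, rested 5 h at 37 C, then dosed and kept at 37 C up to 40 h. Nonlytic real-time luminescence from viable cells read at 0, 8, 16, 24, 32 and 40 h.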
In general terms: In qHTS, concentration-response curves come from the screen itself.

Assay [3] can be described thus: A CellTox Green Cytotoxicity Assay to monitor cytotoxicity in HEK293 cells - 24 hour (AID 1224875). Also: nearly all actives have a fitted effect of over 45% in size. Also: potency is read from the fitted curve at half-maximal effect. Summed up:
as §1

Assay [4] is described as follows: qHTS RealTime-Glo MT Cell Viability Assay in HepG2 cells - 32 hour (AID 1224877). Also: nearly all actives have a fitted effect of over 55% in size. Also: potency is read from the fitted curve at half-maximal effect. Summed up: (§3)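 HepG2 cells (600/well) were dispensed with RealTime-Glo reagents, incubated 5 h at 37 °C, then treated with compounds in DMSO for up to 40 h. Nonlytic NanoLuc luminescence reflecting viable cells was read at each stated time point.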
Assay [5] is described as follows: A CellTox Green Cytotoxicity Assay to monitor cytotoxicity in HepG2 cells - 24 hour (AID 1224878). Also: nearly all actives have a fitted effect of over 45% in size. Also: potency is read from the fitted curve at half-maximal effect. The procedure, abridged: (§4)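 Using 1536-well format, dye-containing HepG2 suspension was seeded, allowed 5 h at 37 C/5% CO2, dosed by pintool with compounds, positive and negative controls, and imaged for fluorescence across 40 h.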
A short description of assay [6]: A CellTox Green Cytotoxicity Assay to monitor cytotoxicity in HepG2 cells - 40 hour (AID 1224879). Also: nearly all actives have a fitted effect of over 40% in size. Also: potency is read from the fitted curve at half-maximal effect. Summed up: as §4
Assay [7] can be described thus: qHTS RealTime-Glo MT Cell Viability Assay in HEK293 cells - 0 hour (AID 1224880). Also: nearly all actives have a fitted effect of over 45% in size. Also: potency is read from the fitted curve at half-maximal effect. The procedure, abridged: (§5)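 Viable HEK293 cells reduce a cell-permeant prosubstrate; the product diffuses out and is consumed by NanoLuc in the medium to give light. Compounds went in after a 5 h incubation and plates were read over the treatment course.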
Assay [8] is described as follows: A CellTox Green Cytotoxicity Assay to monitor cytotoxicity in HepG2 cells - 0 hour (AID 1224882). Also: nearly all actives have a fitted effect of over 35% in size. Summed up:
as §4

Assay [9] can be described thus: A CellTox Green Cytotoxicity Assay to monitor cytotoxicity in HepG2 cells - 32 hour (AID 1224883). Also: nearly all actives have a fitted effect of over 50% in size. Also: potency is read from the fitted curve at half-maximal effect. The procedure, abridged: as §4
Assay [10] can be described thus: A CellTox Green Cytotoxicity Assay to monitor cytotoxicity in HEK293 cells - 8 hour (AID 1224884). Also: nearly all actives have a fitted effect of over 35% in size. Also: potency is read from the fitted curve at half-maximal effect. The procedure, abridged:
as §1

The nature of assay [11]: qHTS RealTime-Glo MT Cell Viability Assay in HepG2 cells - 16 hour (AID 1224885). Also: nearly all actives have a fitted effect of over 50% in size. Also: potency is read from the fitted curve at half-maximal effect. The procedure, abridged:
as §3

A short description of assay [12]: qHTS RealTime-Glo MT Cell Viability Assay in HEK293 cells - 24 hour (AID 1224886). Also: nearly all actives have a fitted effect of over 50% in size. Also: potency is read from the fitted curve at half-maximal effect. The procedure, abridged:
as §2

A short description of assay [13]: qHTS RealTime-Glo MT Cell Viability Assay in HEK293 cells - 8 hour (AID 1224887). Also: nearly all actives have a fitted effect of over 50% in size. Also: potency is read from the fitted curve at half-maximal effect. Summed up:
as §5

Assay [14] is described as follows: A CellTox Green Cytotoxicity Assay to monitor cytotoxicity in HEK293 cells - 16 hour (AID 1224888). Also: nearly all actives have a fitted effect of over 35% in size. Also: potency is read from the fitted curve at half-maximal effect. Summed up:
as §1

The nature of assay [15]: A CellTox Green Cytotoxicity Assay to monitor cytotoxicity in HEK293 cells - 32 hour (AID 1224881). Also: nearly all actives have a fitted effect of over 40% in size. Also: potency is read from the fitted curve at half-maximal effect. Summed up: as §1
Assay [16] in a line: qHTS RealTime-Glo MT Cell Viability Assay in HepG2 cells - 0 hour (AID 1224889). Also: nearly all actives have a fitted effect of over 50% in size. Summed up:
as §3

Assay [17] is described as follows: A CellTox Green Cytotoxicity Assay to monitor cytotoxicity in HepG2 cells - 16 hour (AID 1224876). Also: nearly all actives have a fitted effect of over 45% in size. Also: potency is read from the fitted curve at half-maximal effect. Summed up: as §4
A short description of assay [18]: A CellTox Green Cytotoxicity Assay to monitor cytotoxicity in HepG2 cells - 8 hour (AID 1224890). Also: nearly all actives have a fitted effect of over 45% in size. Also: potency is read from the fitted curve at half-maximal effect. The procedure, abridged:
as §4

Assay [19] can be described thus: qHTS RealTime-Glo MT Cell Viability Assay in HEK293 cells - 40 hour (AID 1224874). Also: nearly all actives have a fitted effect of over 50% in size. Also: potency is read from the fitted curve at half-maximal effect. The conditions noted are these: RealTime-Glo luminescence; max response: stronger effect = lower value. Summed up:
as §5

The nature of assay [20]: qHTS RealTime-Glo MT Cell Viability Assay in HepG2 cells - 8 hour (AID 1224873). Also: nearly all actives have a fitted effect of over 55% in size. Summed up:
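HepG2 cells mixed with RealTime-Glo MT reagents (NanoLuc plus cell-permeant prosubstrate) were seeded at 600 cells/well, incubated 5 h at 37 C/5% CO2, then pinned with compounds in DMSO; nonlytic luminescence tracked viability during 40 h treatment.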
% is scaled to controls: 0 for no effect and ±100 for the full control effect.

Consider `C[C@]12CCC(=O)C=C1CC[C@@H]1[C@@H]2[C@@H](O)C[C@@]2(C)[C@H]1CC[C@]2(O)C(=O)COC(=O)CCC(=O)O`, for which the Potency entry in [1], in assay [2], in [3], in assay [4], in assay [5] and in assay [6] was “inactive” each time. Also, the Potency result in assay [8], in assay [9], in [10], in assay [11], in assay [12] and in [13] was “inactive” throughout. Besides, the Potency entry in assay [14] was “inactive”. Besides, the Potency in assay [7] was 10.7 µM (active).
With `CCCN(CCC)c1c([N+](=O)[O-])cc(C(F)(F)F)c(N)c1[N+](=O)[O-]`, the Potency in assay [1] is 54.8 µM (active); in [2], 12.3 µM (active); in [3], 54.8 µM (active); in [4] it was 48.9 µM (active); in assay [6], 54.8 µM (active); in assay [15], 54.8 µM (active). Moreover, the Potency in assay [9] was 54.8 µM (active); in [11], 48.9 µM (active); in assay [12] it was 19.4 µM (active); in assay [13], 9.75 µM (active). The Potency result in [7] and in [16] was “inactive” in each case.
On to `O=c1cccccc1O`, for which the Potency entry in assay [1], in [2], in [3], in assay [17], in assay [4] and in assay [5] was “inactive” each time. The Potency result in assay [6], in assay [7], in assay [15], in assay [8], in assay [9] and in [10] was “inactive” throughout. The Potency entry in assay [11], in assay [13], in assay [14] and in assay [18] was “inactive” throughout.
`CC(C)(C)NC(=O)[C@@H]1C[C@@H]2CCCC[C@@H]2CN1C[C@@H](O)[C@H](Cc1ccccc1)NC(=O)[C@H](CC(N)=O)NC(=O)c1ccc2ccccc2n1`: the Potency in assay [1] is 55.7 µM (active); in assay [2], 24.9 µM (active); in [19] it was 17.6 µM (active); in [5], 55.7 µM (active); in assay [6], 49.6 µM (active); in assay [9] it was 55.7 µM (active). For the same compound, the Potency in assay [11] is 55.7 µM (active); in assay [12] it was 19.7 µM (active); in assay [13] it was 19.7 µM (active). Further, the Potency entry in assay [7], in assay [8], in assay [10], in [14], in assay [16] and in [18] was “inactive” each time.
`CCCN(CCC)C(=O)C(CCC(=O)OCCCN1CCN(CCOC(=O)Cc2c(C)n(C(=O)c3ccc(Cl)cc3)c3ccc(OC)cc23)CC1)NC(=O)c1ccccc1` (configuration not stated): the Potency result in assay [1], in assay [3], in assay [7], in assay [15], in [8] and in assay [10] was “inactive” in each case. For the same compound, the Potency entry in assay [14] and in [16] was “inactive” throughout. In addition, the Potency is 21.3 µM (active) in assay [2]; 23.9 µM (active) in assay [5]; 23.9 µM (active) in [6]; 23.9 µM (active) in [9]; 23.9 µM (active) in assay [13].
In the case of `O=C(N/N=C/c1ccccc1O)c1ccncc1`, the Potency result in assay [1], in [2], in assay [3], in assay [17], in assay [4] and in assay [5] was “inactive” throughout. For the same compound, the Potency entry in assay [6], in assay [7], in assay [15], in assay [9], in [10] and in assay [11] was “inactive” throughout. For the same compound, the Potency result in assay [14], in assay [16] and in [18] was “inactive” in each case.
In the case of `CC(C)C(C)(C)C(C)(C)C(C)(C)S`, the Potency result in [1], in [20], in assay [3], in assay [17], in assay [4] and in assay [5] was “inactive” throughout. In addition, the Potency result in assay [6], in [7], in assay [15], in assay [8], in [9] and in [11] was “inactive” throughout. In addition, the Potency result in assay [12] and in [18] was “inactive” throughout. In [19], the max response is 0.74% (inactive).
On to `O=C1Cc2cc(CCN3CCN(c4nsc5ccccc45)CC3)c(Cl)cc2N1`, for which the Potency in assay [1] is 26.8 µM (active); in [2] it was 23.9 µM (active); in assay [12], 23.9 µM (active). Also, the Potency entry in assay [7], in assay [8], in assay [16] and in assay [18] was “inactive” in each case.
As to `CC[C@@]1(O)C(=O)OCc2c1cc1n(c2=O)Cc2c-1nc1ccccc1c2/C=N/OC(C)(C)C`, the Potency result in assay [1], in assay [20], in assay [3], in assay [7], in assay [15] and in [8] was “inactive” in each case. For the same compound, the Potency entry in [10], in assay [14] and in assay [18] was “inactive” throughout. The Potency in assay [19] was 0.0239 µM (active); in assay [17], 3.38 µM (active); in assay [5], 0.848 µM (active); in assay [6] it was 1.07 µM (active); in assay [9], 1.07 µM (active); in [12], 0.0239 µM (active).
`CCCCC(CC)COP(=O)(O)OCC(CC)CCCC` (configuration not stated): the Potency was 43.6 µM (active) in assay [1]; 43.6 µM (active) in assay [3]; 49.1 µM (active) and inactive in assay [5]; 54.9 µM (active) in [6]; 43.6 µM (active) in [15]; 38.9 µM (active) in [14]. Besides, the Potency result in assay [2], in assay [17], in assay [4], in assay [7], in [10] and in [11] was “inactive” each time. Moreover, the Potency entry in assay [13], in [16] and in assay [18] was “inactive” each time.
Take `Oc1cccc(-c2c3nc(c(-c4cccc(O)c4)c4ccc([nH]4)c(-c4cccc(O)c4)c4nc(c(-c5cccc(O)c5)c5ccc2[nH]5)CC4)C=C3)c1`: the Potency result in assay [1], in [3], in assay [17], in assay [4], in assay [5] and in assay [6] was “inactive” throughout. The Potency entry in [7], in assay [8], in [9], in [10], in assay [14] and in assay [16] was “inactive” throughout. Also, in assay [18], the Potency entry is “inactive”. Also, the Potency in [2], in assay [12] and in assay [13] was 23.9 µM (active) each time.
Take `Nc1ccccc1O`: the Potency entry in assay [1], in [2], in assay [3], in [17], in assay [4] and in assay [5] was “inactive” in each case. Besides, the Potency result in assay [6], in assay [7], in assay [15], in [8], in [9] and in assay [11] was “inactive” in each case. Also, the Potency result in assay [14], in [16] and in assay [18] was “inactive” in each case.
For `CCCC(=O)OC[C@@H](OC(=O)CCC)[C@@H](OC(=O)CCC)[C@H](Cn1c2nc(=O)[nH]c(=O)c-2nc2cc(C)c(C)cc21)OC(=O)CCC`, the Potency in assay [1] was 21.3 µM (active); in assay [3], 21.3 µM (active); in assay [17], 19 µM (active); in assay [5] it was 21.3 µM (active); in assay [6], 21.3 µM (active); in assay [15], 21.3 µM (active). Moreover, the Potency in assay [9] was 19 µM (active); in [10] it was 21.3 µM (active); in [14] it was 21.3 µM (active); in assay [18], 19 µM (active). The max response in assay [19] is -24.9% (inactive). For the same compound, the Potency entry in [7] and in assay [16] was “inactive” throughout.
With `C/C=C(\C)C(=O)OCc1ccccc1`, the Potency result in [2], in assay [20], in assay [3], in [4], in [5] and in [6] was “inactive” throughout. In addition, the Potency result in [7], in assay [8], in assay [9], in assay [10], in [11] and in assay [12] was “inactive” throughout. Further, the Potency entry in assay [13], in assay [16] and in assay [18] was “inactive” in each case. The max response in [19] was -2.09% (inactive).
